# Rows were chosen to be rich in hits. Some 2.6% of all compounds tested hit in one or more screens of this group.
# Nrf2 block: Nrf2 pathway inhibition; A549 ARE-Fluc reporter, luciferase luminescence, 18-24 h; Potency, µM (series often up to 46 µM), without a hit: at the highest dose activity change, negative = inhibition, usual class: inhibitors; 2.1% of 360,000 active; also: potency is read from the fitted curve at half-maximal effect; % is scaled to controls: 0 for no effect and ±100 for the full control effect; nearly all actives have a fitted effect of over 60% in size
#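 Two sequential reads on A549 ARE_Fluc cells exposed to compound for 18-24 h: a CellTiter-Fluor fluorescence read for viability, then a luciferase luminescence read for Nrf2/ARE activity.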
# CCT modulator: cytosolic chaperonin activity modulation; purified chaperonin ATPase assay, HTRF ADP detection, 30 min; activity change, % (test concentration not listed), hits read low; 0.3% of 360,000 active; AID 651819; in the data active = activity change below about -30%; also: % is scaled to controls: 0 for no effect and ±100 for the full control effect
#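 TRiC (40 or 20 nM final, by batch activity) in 30 mM Tris pH 7.4, 100 mM KCl, 5 mM MgCl2, 1 mM DTT was treated with compound at 76 uM single dose, then 10 uM ATP, 30 min at 37 °C. ADP was read by HTRF Transcreener.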
# Nrf2 activator: Nrf2 pathway activation; Potency, µM (top dose mostly 46.1 µM), for inactives: top-dose activation, hits mostly activators; AREc32 ARE-luciferase reporter (MCF7-derived line), luminescence, 24 h; AID 624171; 0.31% of 410,000 active; also: potency is read from the fitted curve at half-maximal effect; % of control where 0% means no effect; nearly all actives have a fitted effect of over 65% in size
#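 Reporter line AREc32 (ARE-Fluc), seeded overnight in OPTI-MEM with 5% FBS; compound pin-transferred, 24 hr at 37 deg C, 5% CO2; luminescent read-out.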
# TCR act: activators of T cell receptors; Potency, µM (titrated, usually from 9.22 µM), for inactives: top-dose activation of IL-2 secretion, hits mostly activators; 330,000 tested, under 10 active; AID 504894; primary human leukocytes, anti-CD3, IL-2 HTRF, 48 h; also: % of control where 0% means no effect
#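 HTRF read-out of IL-2 secretion: europium cryptate donor excited at 320nm, d2 acceptor emission at 665nm. Cells were primary human leukocytes incubated 48 hr with compounds and a-CD3 beads, supplying TCR signal only.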
# A-T KAP1 phos: potential ataxia-telangiectasia treatments restoring KAP-1 phosphorylation | F2112 A-T fibroblasts, KAP-1 phosphorylation AlphaLISA; neocarzinostatin DNA damage 30 min before lysis | Potency, µM (titrated, usually from 57.5 µM), for the others: top-dose activation, most hits filed as activators | 0.19% of 320,000 active; also: potency is read from the fitted curve at half-maximal effect; % of control where 0% means no effect; nearly all actives have a fitted effect of over 45% in size
#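 ATM-like activity read as KAP-1 phosphorylation via AlphaLISA donor/acceptor antibody pairs after lysis and 6 hr at 25C. Cells were ATM-null patient fibroblasts (F2112, hTERT), dosed 60 min, then exposed to the DSB inducer NCS for 30 min.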
# A549 tox: counter-screen for Nrf2 inhibitors: cytotoxicity in A549 cells; A549 ARE-Fluc cells, CellTiter-Fluor viability, 18-24 h; Potency, µM (series often up to 46 µM), without a hit: at the top dose activity change, negative = cytotoxicity, hits mostly inhibitors; 0.16% of 390,000 active; also: potency is read from the fitted curve at half-maximal effect; % is scaled to controls: 0 for no effect and ±100 for the full control effect
#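 A549 ARE_Fluc cells in 5% FBS OPTI-MEM were exposed to compounds in concentration-response for 18-24 h at 37 deg C. Viability was read by CellTiter-Fluor fluorescence (Ex 405/Em 525) after 30 min, before the luciferase read.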
# * marks the source's active call; other numbers are inactive results; ? = inconclusive; / = not tested or not shown; [ ] = dose if it differs, or a comment. Unless noted, calls follow the shape of the dose curve; as a rule, active = well fitted curve in the direction sought with a large enough effect; inconclusive = small, poorly fitted or top-dose-only effect, or another doubt; inactive = no such curve, though single readings can be large; an effect the other way counts as inactive or inconclusive.
SMILES,Nrf2 block,CCT modulator,Nrf2 activator,TCR act,A-T KAP1 phos,A549 tox
Cn1c(=O)c2c(nc(N3CCCCCC3)n2Cc2cccc3ccccc23)n(C)c1=O,?,3,0%,-19%,1%,23µM*
O=C(Nc1ccc(Oc2ccsc2C(=O)O)cc1)c1ccccc1,4%,1,0%,7%,50%,2%
NC(=S)n1[nH]c(-c2ccc([N+](=O)[O-])cc2)c(N=Nc2cccc(Cl)c2)c1=O,18µM*,1,1%,-3%,1%,?
CC(C)(CO)C(O)C(=O)NCCC#N (stereo not given),11%,2,-1%,-1%,10%,3%
O=c1[nH]cnc2c1ncn2[C@H]1C[C@H](O)[C@@H](CO)O1,26%,/,/,/,/,2%
CCCN1C(=O)C2(c3ccccc31)c1c(oc3ccc(C)cc3c1=O)C(=O)N2CCOC (stereo not given),3%,/,0%,/,/,-1%
Cc1ccc2c(c1)N(C(=O)CCC(=O)Nc1ccccc1Cl)CC(C)O2 (stereo not given),?,-1,1%,-5%,0%,-9%
COc1ccccc1NS(=O)(=O)c1cccc(NC(=O)Nc2ccccc2)c1,2.6µM*,1,0%,-6%[46.1 µM],1%,-12%
Cc1nn(-c2ccccc2)c2c1N(CC(=O)N1CCN(c3ccc(Cl)cc3)CC1)C(=O)CS2,?,/,0%,/,/,-7%
O=C1CC(c2ccccc2)CC2=C1C1(CCCCC1)N=C(Nc1nc3ccccc3o1)N2 (stereo not given),10%,/,/,/,/,0%
CC(=O)N1C(=O)NC2=C(C(=O)CCC2)C1c1cccc([N+](=O)[O-])c1 (stereo not given),-18%,-3,2%,-3%,8%,3%
CC1Cc2cc(S(=O)(=O)CCC(=O)Nc3ccc(OC(F)(F)F)cc3)ccc2N1C(=O)C1CC1 (stereo not given),23µM*,/,-1%,/,/,1%
COc1ccccc1Cc1c(-c2ccco2)nc2cc(C)c(Br)c(C)n12,/,-1,11µM*,/,/,/
COc1cccc(CNC(=O)c2cc3c(C)nc4ccccc4c3o2)c1,-92%,1,0%,11%,0%,-23%
O=C(Nc1ccccc1)c1ccc(Cl)c(S(=O)(=O)Nc2ccccc2)c1,?,/,11%,/,/,-11%
CC(=O)c1c(N2CCN(Cc3ccccc3)CC2)nc(=S)n(Cc2ccccc2)c1C,21µM*,-1,1%,-12%[46.1 µM],-7%,?
COc1cc(/C=C2\CC(C(C)(C)C)C/C(=C\c3cc(OC)c(OC)c(OC)c3)C2=O)cc(OC)c1OC (stereo not given),5.8µM*,1,?,-3%,7%,8.2µM*
CCn1cc(CN2CCC(C(=O)Nc3ccc(Oc4cccnc4)cc3)CC2)c(C)n1,-3%,-4,0%,-1%,10%,5%
COc1ccccc1-c1nc2c(c(SCC(=O)Nc3ccc(C)c(C)c3)n1)Cc1c(CO)cnc(C)c1O2,-7%,/,3%,/,/,7%
COc1cccc(NC(=O)C2(C)CCCN2C(=O)C(C)C)c1OC (stereo not given),/,-1,0%[9.22 µM],/,/,/
COc1ccccc1NC(=O)CN1CCC(c2nc3ccc(C)cc3[nH]2)CC1,-4%,-2,0%,/,0%,-1%
CC(=O)c1cccc(NS(=O)(=O)c2cc3c(cc2C)N(C(C)=O)CCO3)c1,18µM*,-1,-1%,2%,4%,?
COc1ccc2nc(N(Cc3cccnc3)C(=O)C3CCCCC3)sc2c1,/,/,-1%,/,/,-18%
COC(=O)c1ccc(NC(=O)N(c2ccccc2)c2ccccc2)cc1,-5%,-2,0%,-6%,-4%,-3%
O=C1NCCN(CC2CCN(CC3CCCC3)CC2)C1=O,7%,0,0%,-3%,/,1%
SMILES,Nrf2 block,CCT modulator,Nrf2 activator,TCR act,A-T KAP1 phos,A549 tox
COc1ccc(C2Cc3ccccc3C(=O)N2Cc2ccccc2)cc1COc1ccc(NC(C)=O)cc1 (stereo not given),-26%,/,/,/,/,-1%
O=C(Nc1ccc(N2CCN(C(=O)c3ccco3)CC2)cc1)c1ccco1,6%,0,0%,2%,-1%,-6%
CC(C)CN(C(=O)CCNC(=O)c1ccccc1Cl)C1CCS(=O)(=O)C1 (stereo not given),-21%,0,-1%,-1%,15%,3%
CCCCC(=O)Nc1ccc2c(c1)oc1ccccc12,?,0,6%,1%[46.1 µM],/,-13%
CCCN(C(=O)COc1cc(=O)n(CC)c2ccccc12)c1ccc(C(C)C)cc1,?,/,0%,/,/,-3%
O=C(Cn1c(=O)n(Cc2nc(-c3ccccc3)no2)c(=O)c2ccccc21)Nc1cccc(C(F)(F)F)c1,16µM*,/,-1%,/,/,-16%
O=C(c1ccccc1)N1CCN2C(=O)c3ccccc3C12c1ccc(Cl)cc1 (stereo not given),13µM*,0,0%,4%,6%,-5%
O=C(Nc1cccc(S(=O)(=O)N2CCCC2)c1)c1cccnc1,-1%,0,0%,0%,9%,1%
COc1ccc(OC)c(-c2c3cc(O)c(=O)cc-3oc3cc(O)c(O)cc23)c1,-54%,1,3%,5%[46.1 µM],0%,21µM*
COc1ccc(OC)c(C(C)NC(=S)NC2CCCCC2)c1 (stereo not given),18µM*,0,0%,-2%,-6%,0%
Cc1csc(C(=O)O)c1NC(=O)c1c(Cl)cccc1Cl,1%,-87*,-1%,-3%,3%,0%
CCS(=O)(=O)c1ncc(Cl)c(C(=O)N2CCN(c3ccc(OC)cc3)CC2)n1,21µM*,/,-6%,/,/,?
COc1cc2c(c(OC)c1OC)C(=O)C(=Cc1ccccc1)O2,?,0,16µM*,-7%,/,6%
COc1ccc(OC(=O)c2ccc3nsnc3c2)cc1,/,-48*,0%,3%,/,21%
O=C(c1ccc2ncsc2c1)N1CCCCC1,6%,-36*,0%,3%,-16%,1%
COc1cccc(OCCCCn2c(-c3ccc(Cl)cc3)nc3ccccc3c2=O)c1,10%,/,1%,/,/,?
